Results as given in PubChem BioAssay (NCATS).
Records with an inconclusive call do not appear. A call without a number means that no potency is given here. The source made the active and inactive calls. Calls come from the whole dose curve; as a rule, active = well fitted inhibition curve with a large enough effect; inconclusive = small, poorly fitted or top-dose-only effect; inactive = no such curve, though single readings can be large or run the other way.

test system: Zika virus NS2B-NS3 protease (linked construct); experiment: Primary screen NINDS Rhodamine qHTS for Zika virus inhibitors (AID 1347160); settings: purified NS2B-NS3 protease, Rhodamine110 substrate fluorescence; series mostly up to 57.1 µM; note: nearly all actives have a fitted effect of over 55% in size
Summary of the method: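 Percent inhibition, normalized to uninhibited and enzyme-free controls, is fitted to a 4-parameter Hill equation. Fluorescence change comes from a 15-min cleavage of 1.5 microM bis-peptide Rhodamine110 substrate by 25 nM linked NS2B-NS3 at room temperature.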
Potency is the fitted concentration of half-maximal effect.

Row | SMILES | Potency
1 | CC(=O)O[C@H]1C[C@@H]2[C@]3(CC[C@]4(C)[C@@H](C5(C)CCC(C(C)(C)O)O5)[C@@H](O)C[C@@]24C)C[C@@]32CC[C@H](O[C@@H]3OC[C@@H](O)[C@H](O)[C@H]3O)C(C)(C)[C@H]12 (stereo not given in full) | inactive
2 | C1CCN2CC3C[C@@H](CN4CCCC[C@@H]34)[C@H]2C1 | inactive
3 | CC(=O)Oc1cc2c(s1)CCN([C@H](C(=O)C1CC1)c1ccccc1F)C2 | inactive
4 | CC1CCC2C(C)(C)C(O)CCC2(C)C12Cc1c(O)cc3c(c1O2)CN=C3N (stereo not given) | inactive
5 | CCC(C)/C=C(C)/C=C/C1=CC2=C(Cl)C(=O)C(C)(OC(C)=O)C(=O)C2=CN1C1CCCCN(C(CCC(N)=O)C(=O)O)C1=O (stereo not given) | inactive
6 | NS(=O)(=O)NCCNc1nonc1C(=Nc1ccc(F)c(Br)c1)NO | inactive
7 | COc1cc([C@H]2OC[C@]3(OC(C)=O)[C@@H](c4ccc(O[C@@H]5O[C@H](CO)[C@@H](O)[C@H](O)[C@H]5O)c(OC)c4)OC[C@H]23)ccc1O | inactive
8 | OCCc1ccc(O[C@@H]2O[C@H](CO)[C@@H](O)[C@H](O)[C@H]2O)c(O)c1 | inactive
9 | CC12CCC3C(C)(C)C(O)CCC3(C)C1Cc1c(oc(C(=O)O)cc1=O)O2 (stereo not given) | inactive
10 | C[C@@H]1O[C@@H](O[C@H]2[C@H](OC(=O)C34CCC(C)(C)CC3C3=CCC5C6(C)CC(O)C(O[C@@H]7O[C@H](CO)[C@@H](O)[C@H](O)[C@H]7O)C(C)(C(=O)O)C6CCC5(C)C3(CO)CC4)O[C@H](C)[C@H](O)[C@@H]2O)[C@H](O)[C@H](O)[C@H]1O[C@@H]1OC[C@@H](O)[C@H](O)[C@H]1O (stereo not given in full) | inactive
11 | CC(=O)OC[C@]12[C@H](OC(C)=O)C(=O)[C@@H]3[C@@H](OC(C)=O)[C@@]14O[C@@]3(C)COC(=O)c1cccnc1[C@@H](C)[C@H](C)C(=O)O[C@@H]([C@H](OC(C)=O)[C@@H]2OC(C)=O)[C@]4(C)O | inactive
12 | COc1cc(/C=C/C(=O)OC[C@H]2O[C@H](O[C@]3(CO)O[C@H](CO)[C@@H](O)[C@@H]3O)[C@H](O)[C@@H](O)[C@@H]2O)cc(OC)c1O | inactive
13 | CC1(C)CC[C@]2(C(=O)O)CC[C@]3(C)C(=CCC4[C@@]5(C)CCC(O[C@@H]6OC[C@H](O)[C@H](O)[C@H]6O[C@@H]6O[C@H](CO)[C@@H](O)[C@H](O)[C@H]6O)[C@@](C)(CO)C5CC[C@]43C)[C@@H]2C1 (stereo not given in full) | inactive
14 | C=C[C@@]1(C)CC(=O)C2[C@](C)(O1)[C@@H](OC(C)=O)[C@@H](O)[C@H]1C(C)(C)CCC[C@]21C (stereo not given in full) | inactive
15 | Clc1ccc2c(c1)C1=NCCN1c1c(-c3noc(C4CC4)n3)ncn1-2 | inactive
16 | COC1CCCC/C(C)=C/C2C=C(C)C(C)C3C(CC(C)C)NC(=O)C23C(=O)C1 (stereo not given) | inactive
17 | CCC[C@@H]1C[C@@H](C(=O)N[C@@H]([C@H]2O[C@H](SC)[C@H](O)[C@@H](O)[C@@H]2O)[C@@H](C)O)N(C)C1 | inactive
18 | C/C=C/C=C/C(CC(=O)O)Nc1ccc(C=O)cc1 (stereo not given) | 49.3 µM (active)
19 | CC1(C)CCC(C)(C)c2cc([C@@H](O)C(=O)Nc3ccc(C(=O)O)cc3F)ccc21 | 14.1 µM (active)
20 | CC1CCC2(C)C(CC(O)C(O)C23CO3)C1(C)CCC1=CC(O)OC1=O (stereo not given) | inactive
21 | COc1cc2c(cc1OC)CN(C(=O)[C@@H](NCc1ccncc1)C(C)(C)C)CC2 | inactive
22 | CC1CCC2C(C(=O)O)=CC3CC(C)(C)CC132 (stereo not given) | 25.1 µM (active)
23 | CC(=O)C1CCC2(C)C3=C(CCC12C)C1(C)CCC(=O)C(C)(C)C1CC3 (stereo not given) | inactive
24 | CC1(C(=O)O)CCCC2(C)C1CCC13CC(CCC21)C1(CO)OC31 (stereo not given) | inactive
25 | COC(=O)CC[C@@H](C)[C@H]1CC[C@H]2[C@@H]3CC(=O)[C@H]4C[C@H](OC(C)=O)CC[C@]4(C)[C@H]3CC[C@]12C | inactive
26 | CCn1cc(C2=NOC(C(=O)Nc3c(C)n(C)n(-c4ccccc4)c3=O)C2)c(C)n1 (stereo not given) | inactive
27 | CC1=C(CC(=O)O)c2cc(F)ccc2C1=Cc1ccc(S(C)(=O)=O)cc1 | inactive
28 | c1nc(NC2CCCCCC2)c2cc(CNC[C@H]3CCCO3)sc2n1 | inactive
29 | CC1CCCC2OC2C(=O)c2c(O)cc(O)cc2CC(=O)O1 (stereo not given) | inactive
30 | C[C@@H]1O[C@@H](O[C@H]2[C@H](OC(C#N)c3ccc(O)cc3)O[C@H](CO)[C@@H](O)[C@@H]2O)[C@H](O)[C@H](O)[C@H]1O (stereo not given in full) | inactive
